Results taken from the supplement of paper PMC10849652.
Of roughly 7,900 targets only a part is listed; those with a hit were picked by preference. About 0.6% of all pairs of compound and target were hits.

How the values were obtained:
Test in all cases: log2 fold change, soluble protein after heating vs DMSO (PISA); higher = thermal stabilisation; K562 cells, 10 uM, 30 min; active = over 0.2 and 3.5 SD of the protein, either way, in both replicates (recomputed)
[1] = compound: CC[C@@H]1C(=O)N(C)c2cnc(Nc3ccc(C(=O)NC4CCN(C)CC4)cc3OC)nc2N1C1CCCC1
Method in brief: (§1)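 Values are thermal stability changes relative to control samples and are taken from duplicates. They are stated as log2 fold changes. Before quantification by TMTpro 16plex LC-MS/MS with equalised channel sums, K562 cells at 2×10^6 cells/mL were treated with 10 μM compound for 30 min, heated in aliquots for 3 min across 48°C-58°C, pooled, extracted in PBS with 0.5% NP-40 at 4°C, and centrifuged at 21,000xg for 90 min to give the soluble supernatant.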

volasertib = compound: CC[C@@H]1C(=O)N(C)c2cnc(Nc3ccc(C(=O)N[C@H]4CC[C@H](N5CCN(CC6CC6)CC5)CC4)cc3OC)nc2N1C(C)C [volasertib]
Method in brief: as §1

[2] = compound: CC[C@H](C)N1C=C(C2=C(C=C(C=C21)C3=CN=C(C=C3)N4CCNCC4)C(=O)NCC5=C(C=C(NC5=O)C)C)C
Method in brief: as §1

epoxomicin = compound: CC[C@H](C)[C@@H](C(=O)N[C@@H]([C@@H](C)O)C(=O)N[C@@H](CC(C)C)C(=O)[C@]1(CO1)C)NC(=O)[C@H]([C@@H](C)CC)N(C)C(=O)C [epoxomicin]
Method in brief: as §1

[3] = compound: CCn1c(C(=O)N(C2CC2)C2CC2)cc2c3c(ncn3C)c(Nc3cc(C)n(C)n3)nc21
Method in brief: as §1

[4] = compound: CCn1cc(-c2ccnc3[nH]c(-c4cccc(CN(C)C)c4)cc23)c(-c2ccc(NC(=O)N(C)C)cc2)n1
Method in brief: as §1

[5] = compound: CN(C)CC(=O)Nc1ccc2[nH]c(=O)c3ccccc3c2c1
Method in brief: as §1

rosiglitazone = compound: CN(CCOC1=CC=C(C=C1)C[C@H]2C(=O)NC(=O)S2)C3=CC=CC=N3 (racemic) [rosiglitazone]
Method in brief: as §1

[6] = compound: CN1C2=C(C3=C1C(=O)N(N=C3)CC4=CC(=CC=C4)N)SC(=C2)S(=O)C
Method in brief: as §1

[7] = compound: CN1CCC(CNc2ccc3ncc(-c4cccc(OC(F)(F)F)c4)n3n2)CC1
Method in brief: as §1

Sequence of UniProt P11233 (P11233 whole entry, looked up): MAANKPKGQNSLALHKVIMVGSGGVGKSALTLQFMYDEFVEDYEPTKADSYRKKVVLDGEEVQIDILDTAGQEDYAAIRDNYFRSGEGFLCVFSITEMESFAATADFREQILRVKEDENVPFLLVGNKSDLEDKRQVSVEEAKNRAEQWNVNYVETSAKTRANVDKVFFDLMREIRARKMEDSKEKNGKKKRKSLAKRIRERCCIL
Sequence of UniProt P18754 (P18754 whole entry, looked up): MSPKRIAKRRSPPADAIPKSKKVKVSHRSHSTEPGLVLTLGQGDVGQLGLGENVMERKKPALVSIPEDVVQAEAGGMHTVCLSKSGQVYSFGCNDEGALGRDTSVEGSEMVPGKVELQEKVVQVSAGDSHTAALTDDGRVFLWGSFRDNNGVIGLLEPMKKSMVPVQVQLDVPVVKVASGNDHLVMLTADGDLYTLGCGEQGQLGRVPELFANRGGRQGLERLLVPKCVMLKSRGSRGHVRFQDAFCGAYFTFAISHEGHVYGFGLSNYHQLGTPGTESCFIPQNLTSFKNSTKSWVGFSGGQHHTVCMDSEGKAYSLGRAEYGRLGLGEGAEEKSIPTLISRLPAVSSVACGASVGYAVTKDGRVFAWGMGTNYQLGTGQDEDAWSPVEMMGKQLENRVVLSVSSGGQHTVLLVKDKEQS
Sequence of UniProt P35244 (P35244 whole entry, looked up): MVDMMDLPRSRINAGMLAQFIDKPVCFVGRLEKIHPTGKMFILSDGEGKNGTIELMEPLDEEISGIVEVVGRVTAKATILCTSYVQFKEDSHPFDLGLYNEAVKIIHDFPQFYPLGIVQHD
Sequence of UniProt P43003 (P43003 whole entry, looked up): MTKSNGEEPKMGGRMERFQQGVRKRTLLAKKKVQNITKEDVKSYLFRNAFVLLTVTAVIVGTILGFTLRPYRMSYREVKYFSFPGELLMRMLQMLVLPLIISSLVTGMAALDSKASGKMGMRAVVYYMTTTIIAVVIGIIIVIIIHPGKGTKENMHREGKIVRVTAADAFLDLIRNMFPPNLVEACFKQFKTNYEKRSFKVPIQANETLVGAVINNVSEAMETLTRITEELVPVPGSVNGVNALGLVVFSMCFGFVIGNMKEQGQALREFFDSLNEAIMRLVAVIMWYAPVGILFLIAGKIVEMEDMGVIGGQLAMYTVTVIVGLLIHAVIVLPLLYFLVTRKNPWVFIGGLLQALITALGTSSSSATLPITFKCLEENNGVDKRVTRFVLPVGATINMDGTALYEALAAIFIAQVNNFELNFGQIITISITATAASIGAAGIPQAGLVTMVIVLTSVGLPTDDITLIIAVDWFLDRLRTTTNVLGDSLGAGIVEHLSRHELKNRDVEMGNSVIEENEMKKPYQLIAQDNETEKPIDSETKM
Sequence of UniProt Q99496 (Q99496 whole entry, looked up): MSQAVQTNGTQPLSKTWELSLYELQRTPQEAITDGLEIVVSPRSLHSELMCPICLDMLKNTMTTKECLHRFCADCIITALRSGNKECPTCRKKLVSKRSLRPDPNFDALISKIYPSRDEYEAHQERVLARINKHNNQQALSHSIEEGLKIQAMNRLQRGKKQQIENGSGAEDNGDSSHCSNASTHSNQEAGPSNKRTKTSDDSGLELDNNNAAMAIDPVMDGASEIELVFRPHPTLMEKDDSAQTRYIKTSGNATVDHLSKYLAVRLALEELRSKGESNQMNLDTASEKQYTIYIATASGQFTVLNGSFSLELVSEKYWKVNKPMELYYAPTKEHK
Sequence of UniProt Q9BVS4 (Q9BVS4 whole entry, looked up): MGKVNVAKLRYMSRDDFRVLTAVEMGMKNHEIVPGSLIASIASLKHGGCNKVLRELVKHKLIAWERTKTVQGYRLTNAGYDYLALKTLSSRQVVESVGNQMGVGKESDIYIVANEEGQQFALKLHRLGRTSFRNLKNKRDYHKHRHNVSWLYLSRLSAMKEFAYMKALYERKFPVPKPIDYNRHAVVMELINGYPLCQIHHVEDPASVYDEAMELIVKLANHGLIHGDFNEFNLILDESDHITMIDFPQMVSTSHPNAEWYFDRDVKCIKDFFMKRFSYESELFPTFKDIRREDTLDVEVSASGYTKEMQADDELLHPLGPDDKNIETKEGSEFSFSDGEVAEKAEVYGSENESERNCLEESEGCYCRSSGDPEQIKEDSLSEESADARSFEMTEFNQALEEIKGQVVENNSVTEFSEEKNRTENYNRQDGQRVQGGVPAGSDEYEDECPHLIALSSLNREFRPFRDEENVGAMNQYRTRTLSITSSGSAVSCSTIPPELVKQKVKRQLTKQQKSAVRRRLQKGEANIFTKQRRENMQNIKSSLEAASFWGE
Sequence of UniProt Q9BQY4 (Q9BQY4 whole entry, looked up): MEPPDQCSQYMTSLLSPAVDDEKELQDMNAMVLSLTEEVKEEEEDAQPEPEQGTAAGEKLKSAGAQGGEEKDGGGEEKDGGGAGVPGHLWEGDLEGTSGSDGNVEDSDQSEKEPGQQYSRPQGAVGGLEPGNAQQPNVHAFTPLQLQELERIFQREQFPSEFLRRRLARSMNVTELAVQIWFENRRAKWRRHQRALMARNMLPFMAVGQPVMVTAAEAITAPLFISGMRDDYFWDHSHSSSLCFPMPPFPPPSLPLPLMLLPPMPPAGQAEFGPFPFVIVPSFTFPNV
Sequence of UniProt O15027 (O15027 whole entry, looked up): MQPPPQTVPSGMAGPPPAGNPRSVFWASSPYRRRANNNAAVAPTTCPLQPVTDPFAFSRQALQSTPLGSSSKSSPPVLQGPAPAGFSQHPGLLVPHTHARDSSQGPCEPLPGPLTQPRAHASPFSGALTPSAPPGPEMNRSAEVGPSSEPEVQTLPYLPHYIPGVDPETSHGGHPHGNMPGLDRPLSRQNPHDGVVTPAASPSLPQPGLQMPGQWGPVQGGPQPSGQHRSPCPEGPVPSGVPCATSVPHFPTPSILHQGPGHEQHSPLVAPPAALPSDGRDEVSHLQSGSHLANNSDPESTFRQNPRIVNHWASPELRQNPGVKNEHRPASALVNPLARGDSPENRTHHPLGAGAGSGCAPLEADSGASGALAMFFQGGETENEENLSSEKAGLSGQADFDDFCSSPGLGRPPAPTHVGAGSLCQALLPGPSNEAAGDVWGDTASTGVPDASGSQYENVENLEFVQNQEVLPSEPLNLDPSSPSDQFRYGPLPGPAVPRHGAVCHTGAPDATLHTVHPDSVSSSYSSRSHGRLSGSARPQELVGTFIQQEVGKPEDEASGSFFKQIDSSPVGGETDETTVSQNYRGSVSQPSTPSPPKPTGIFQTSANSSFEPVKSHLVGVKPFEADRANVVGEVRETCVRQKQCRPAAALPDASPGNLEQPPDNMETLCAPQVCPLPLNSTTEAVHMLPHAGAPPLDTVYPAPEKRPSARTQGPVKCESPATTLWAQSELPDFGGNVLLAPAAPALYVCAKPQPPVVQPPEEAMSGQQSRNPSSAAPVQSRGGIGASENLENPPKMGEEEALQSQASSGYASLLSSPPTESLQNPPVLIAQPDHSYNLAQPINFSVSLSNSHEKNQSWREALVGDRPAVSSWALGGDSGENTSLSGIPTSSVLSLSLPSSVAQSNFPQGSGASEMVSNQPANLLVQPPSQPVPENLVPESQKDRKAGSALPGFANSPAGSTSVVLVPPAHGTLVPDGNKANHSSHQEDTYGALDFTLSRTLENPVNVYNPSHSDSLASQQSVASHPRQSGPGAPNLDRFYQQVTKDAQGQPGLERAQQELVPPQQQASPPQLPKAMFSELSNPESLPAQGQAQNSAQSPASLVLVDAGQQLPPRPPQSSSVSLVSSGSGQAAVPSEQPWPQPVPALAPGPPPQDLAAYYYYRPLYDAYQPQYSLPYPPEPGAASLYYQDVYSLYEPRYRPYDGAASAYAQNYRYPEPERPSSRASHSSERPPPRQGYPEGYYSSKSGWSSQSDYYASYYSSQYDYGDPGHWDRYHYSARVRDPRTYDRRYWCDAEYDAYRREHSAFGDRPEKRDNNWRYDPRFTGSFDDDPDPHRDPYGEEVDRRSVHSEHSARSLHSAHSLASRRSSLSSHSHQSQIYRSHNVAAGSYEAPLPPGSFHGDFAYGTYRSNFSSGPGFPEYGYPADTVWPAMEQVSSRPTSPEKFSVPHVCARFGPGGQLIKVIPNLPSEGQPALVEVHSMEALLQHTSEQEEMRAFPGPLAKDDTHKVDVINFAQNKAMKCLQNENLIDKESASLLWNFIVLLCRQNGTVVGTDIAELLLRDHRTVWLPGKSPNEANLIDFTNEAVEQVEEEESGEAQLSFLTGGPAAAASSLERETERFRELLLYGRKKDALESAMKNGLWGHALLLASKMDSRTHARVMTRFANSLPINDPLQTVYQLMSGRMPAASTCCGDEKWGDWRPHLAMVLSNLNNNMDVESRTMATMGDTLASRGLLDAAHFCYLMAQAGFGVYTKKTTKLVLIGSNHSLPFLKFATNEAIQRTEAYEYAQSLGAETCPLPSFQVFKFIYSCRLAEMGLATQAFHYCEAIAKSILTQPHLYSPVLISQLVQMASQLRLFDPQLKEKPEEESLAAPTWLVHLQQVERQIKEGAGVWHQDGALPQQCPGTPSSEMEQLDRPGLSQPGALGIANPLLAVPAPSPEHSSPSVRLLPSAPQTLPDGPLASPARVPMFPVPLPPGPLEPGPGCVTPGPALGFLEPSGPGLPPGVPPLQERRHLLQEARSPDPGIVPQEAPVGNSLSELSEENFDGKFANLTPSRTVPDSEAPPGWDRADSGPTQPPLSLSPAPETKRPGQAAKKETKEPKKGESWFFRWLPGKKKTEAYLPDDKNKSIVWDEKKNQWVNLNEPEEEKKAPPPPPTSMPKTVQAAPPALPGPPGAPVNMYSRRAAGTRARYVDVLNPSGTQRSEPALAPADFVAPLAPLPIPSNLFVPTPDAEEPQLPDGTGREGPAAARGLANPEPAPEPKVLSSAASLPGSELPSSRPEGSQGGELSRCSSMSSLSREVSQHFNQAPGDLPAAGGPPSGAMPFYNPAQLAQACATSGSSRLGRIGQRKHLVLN
Sequence of UniProt Q9Y3L5 (Q9Y3L5 whole entry, looked up): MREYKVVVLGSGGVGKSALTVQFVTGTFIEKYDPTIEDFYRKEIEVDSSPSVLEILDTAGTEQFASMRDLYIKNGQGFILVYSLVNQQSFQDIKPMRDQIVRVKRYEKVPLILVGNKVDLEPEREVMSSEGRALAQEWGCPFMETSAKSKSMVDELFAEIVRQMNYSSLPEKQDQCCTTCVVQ

Target | log2 fold change [1] | log2 fold change (volasertib) | log2 fold change [2] | log2 fold change (epoxomicin) | log2 fold change [3] | log2 fold change [4] | log2 fold change [5] | log2 fold change (rosiglitazone) | log2 fold change [6] | log2 fold change [7]
RAB8B (UniProt Q92930) | 0.036 (inactive) | 0.033 (inactive) | -0.039 (inactive) | 0.229 (inactive) | -0.011 (inactive) | 0.003 (inactive) | 0.013 (inactive) | 0.085 (inactive) | -0.05 (inactive) | 0.227 (inactive)
RPS13 (UniProt P62277) | 0.219 (inactive) | 0.567 (inactive) | 0.035 (inactive) | -0.324 (inactive) | 0.055 (inactive) | 0.236 (inactive) | -0.066 (inactive) | -0.12 (inactive) | 0.219 (inactive) | 0.243 (inactive)
RPS12 (UniProt P25398) | 0.108 (inactive) | 0.219 (inactive) | 0.038 (inactive) | -0.021 (inactive) | -0.002 (inactive) | 0.063 (inactive) | -0.028 (inactive) | -0.037 (inactive) | 0.064 (inactive) | 0.079 (inactive)
RAP2C (UniProt Q9Y3L5) | 0.02 (inactive) | 0.05 (inactive) | 0.042 (inactive) | 0.172 (inactive) | 0.054 (inactive) | 0.097 (inactive) | 0.052 (inactive) | -0.045 (inactive) | -0.105 (inactive) | 0.173 (inactive)
RNPS1 (UniProt Q15287) | 0.062 (inactive) | -0.155 (inactive) | 0.049 (inactive) | -0.126 (inactive) | -0.043 (inactive) | -0.008 (inactive) | 0.031 (inactive) | -0.08 (inactive) | 0.016 (inactive) | 0.006 (inactive)
RNASET2 (UniProt O00584) | -0.275 (active) | -0.196 (inactive) | 0.023 (inactive) | -0.027 (inactive) | 0.039 (inactive) | 0.045 (inactive) | 0.036 (inactive) | -0.006 (inactive) | -0.036 (inactive) | -0.413 (active)
SLC1A3 (UniProt P43003) | -0.065 (inactive) | 0.003 (inactive) | 0.018 (inactive) | 0.087 (inactive) | 0.037 (inactive) | -0.101 (inactive) | -0.048 (inactive) | -0.021 (inactive) | -0.286 (inactive) | 0.254 (inactive)
RIOK3 (UniProt O14730) | 0.084 (inactive) | 0.04 (inactive) | -0.01 (inactive) | 0.072 (inactive) | 0.001 (inactive) | -0.053 (inactive) | -0.011 (inactive) | 0.024 (inactive) | -0.023 (inactive) | -0.041 (inactive)
RHOXF2 (UniProt Q9BQY4) | 0.014 (inactive) | 0.061 (inactive) | -0.046 (inactive) | 0.024 (inactive) | -0.079 (inactive) | 0.086 (inactive) | -0.028 (inactive) | -0.013 (inactive) | 0.074 (inactive) | -0.073 (inactive)
RECQL (UniProt P46063) | -0.032 (inactive) | -0.014 (inactive) | 0.002 (inactive) | 0 (inactive) | 0.009 (inactive) | -0.021 (inactive) | 0.016 (inactive) | 0.032 (inactive) | -0.076 (inactive) | 0.058 (inactive)
RPS25 (UniProt P62851) | 0.063 (inactive) | 0.338 (inactive) | 0.012 (inactive) | -0.172 (inactive) | 0.034 (inactive) | 0.134 (inactive) | -0.03 (inactive) | -0.062 (inactive) | 0.122 (inactive) | 0.146 (inactive)
RALA (UniProt P11233) | 0.084 (inactive) | 0.025 (inactive) | -0.044 (inactive) | -0.054 (inactive) | 0.021 (inactive) | 0.029 (inactive) | -0.029 (inactive) | -0.021 (inactive) | -0.115 (inactive) | 0.434 (active)
SAFB2 (UniProt Q14151) | 0.018 (inactive) | 0.118 (inactive) | -0.022 (inactive) | -0.246 (inactive) | -0.003 (inactive) | 0.203 (inactive) | -0.061 (inactive) | -0.028 (inactive) | 0.235 (inactive) | 0.23 (inactive)
SLC1A5 (UniProt Q15758) | 0.095 (inactive) | 0.027 (inactive) | -0.043 (inactive) | -0.001 (inactive) | 0.042 (inactive) | -0.014 (inactive) | -0.02 (inactive) | -0.009 (inactive) | -0.114 (inactive) | 0.226 (active)
RNPEP (UniProt Q9H4A4) | 0.015 (inactive) | -0.303 (active) | 0.078 (inactive) | 0.042 (inactive) | -0.074 (inactive) | -0.09 (inactive) | 0.034 (inactive) | 0.077 (inactive) | -0.036 (inactive) | -0.119 (inactive)
RNF2 (UniProt Q99496) | -0.045 (inactive) | -0.169 (inactive) | -0.307 (active) | 0.168 (inactive) | 0.1 (inactive) | 0.012 (inactive) | 0.007 (inactive) | 0.036 (inactive) | 0.063 (inactive) | -0.03 (inactive)
RAB3IL1 (UniProt Q8TBN0) | -0.018 (inactive) | -0.136 (inactive) | -0.001 (inactive) | -0.001 (inactive) | -0.014 (inactive) | -0.15 (inactive) | 0.009 (inactive) | 0.029 (inactive) | -0.035 (inactive) | 0.013 (inactive)
RRAGC (UniProt Q9HB90) | -0.009 (inactive) | -0.003 (inactive) | -0.051 (inactive) | -0.045 (inactive) | 0.041 (inactive) | 0 (inactive) | -0.024 (inactive) | 0.05 (inactive) | -0.067 (inactive) | -0.177 (inactive)
RCC1 isoform 2 (UniProt P18754) | -0.037 (inactive) | -0.063 (inactive) | 0.044 (inactive) | 0.118 (inactive) | -0.185 (inactive) | -0.02 (inactive) | 0.168 (inactive) | 0.053 (inactive) | -0.09 (inactive) | 0.11 (inactive)
REL (UniProt Q04864) | 0.045 (inactive) | -0.176 (inactive) | -0.022 (inactive) | 0.043 (inactive) | -0.062 (inactive) | 0.159 (inactive) | 0.003 (inactive) | 0.063 (inactive) | 0.011 (inactive) | 0.141 (inactive)
RIOK2 (UniProt Q9BVS4) | 0.133 (inactive) | 0.267 (inactive) | 0.015 (inactive) | -0.032 (inactive) | 0.019 (inactive) | -0.013 (inactive) | -0.038 (inactive) | 0.014 (inactive) | 0.085 (inactive) | 0.202 (inactive)
SDCBP (UniProt O00560) | -0.223 (inactive) | -0.249 (inactive) | 0.01 (inactive) | -0.043 (inactive) | 0.059 (inactive) | -0.01 (inactive) | -0.061 (inactive) | -0.008 (inactive) | 0.045 (inactive) | -0.229 (inactive)
RPS14 (UniProt P62263) | 0.043 (inactive) | 0.362 (inactive) | 0.023 (inactive) | -0.031 (inactive) | 0.015 (inactive) | 0.122 (inactive) | -0.066 (inactive) | -0.056 (inactive) | 0.095 (inactive) | 0.158 (inactive)
RPA3 (UniProt P35244) | -0.006 (inactive) | -0.056 (inactive) | -0.002 (inactive) | 0.06 (inactive) | 0.021 (inactive) | -0.044 (inactive) | 0.163 (inactive) | 0.003 (inactive) | -0.054 (inactive) | 0.039 (inactive)
RPS15 (UniProt P62841) | 0.2 (inactive) | 0.294 (inactive) | -0.017 (inactive) | -0.056 (inactive) | 0 (inactive) | 0.061 (inactive) | -0.099 (inactive) | -0.113 (inactive) | 0.164 (inactive) | 0.02 (inactive)
SERPINA7 (UniProt P05543) | 0.055 (inactive) | 0.309 (inactive) | 0.044 (inactive) | -0.68 (active) | 0.073 (inactive) | 0.036 (inactive) | -0.123 (inactive) | -0.014 (inactive) | 0.255 (inactive) | 0.279 (inactive)
SEC16A isoform 5 (UniProt O15027) | -0.058 (inactive) | -0.271 (inactive) | 0.051 (inactive) | -0.04 (inactive) | -0.146 (inactive) | -0.048 (inactive) | 0.1 (inactive) | 0.06 (inactive) | 0.078 (inactive) | -0.047 (inactive)
